Measurements reported in PubChem BioAssay AID504834 (National Center for Advancing Translational Sciences (NCATS), 2011).
The campaign covered roughly 320,000 compounds. About 22,000 (6.9%) were called active. Inconclusive results (about 27%) are left out. Calls follow the shape of the dose curve; as a rule, active = well fitted inhibition curve with a large enough effect; inconclusive = small, poorly fitted or top-dose-only effect, or another doubt; inactive = no such curve, though single readings can be large or run the other way. The list comes from a sample in which actives are over-represented; it also holds similar structures and randomly drawn compounds.

Assay: Primary qHTS for delayed death inhibitors of the malarial parasite plastid, 96 hour incubation
Conditions: P. falciparum luciferase reporter growth; series mostly up to 28.7 µM; activity change, negative = inhibition: at the top concentration
How it was run: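 Luminescence readout: decreased luciferase signal marks inhibited growth of reporter-expressing P. falciparum in infected red cells (2% hematocrit, 0.05% parasitemia final), exposed to compound two generations (96 h, 37 C, 5% CO2).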
% is scaled to controls: 0 for no effect and ±100 for the full control effect; potency is read from the fitted curve at half-maximal effect.

SMILES	activity change, negative = inhibition	Potency
CCc1ccc(OCC2c3cc(OC)c(OC)cc3CCN2C(C)=O)cc1 (stereo not given)	3.03% (inactive)	
CCCCCN(C(=O)CCC(=O)OCC(=O)NC1CCC(C)CC1)c1c(N)n(CCCC)c(=O)[nH]c1=O (stereo not given)		14.7 µM (active)
Cn1c(=NC(=O)c2cnccn2)sc2ccccc21		11.7 µM (active)
CCc1cccc(C)c1NS(=O)(=O)c1c(C)nc2sccn2c1=O	0.376% (inactive)	
CC(C)Nc1ccc(-n2nc3ccccc3[n+]2[O-])cc1	-11.5% (inactive)	
COCCCNC(=O)[C@H]1N2C(=O)c3ccccc3C2SC1(C)C (stereo not given in full)	43% (inactive)	
CSc1ccc(S(=O)(=O)NCC(=O)OCC(=O)NC2(C#N)CCCCC2)cc1[N+](=O)[O-]	26.1% (inactive)	
CN(C)CCNc1ccc(-c2n[nH]c(=O)c3ccccc23)cc1[N+](=O)[O-]	0% (inactive)	
CCCS(=O)(=O)N1CCC(CCOc2ccccc2)(C(=O)OCC)CC1	-21.7% (inactive)	
COc1ccc(/C=C2\N=C3CCCN3C2=O)cc1	43.5% (inactive)	
CC(=O)NC(Cc1c[nH]c2ccccc12)C(=O)NCCc1ccccc1 (stereo not given)	26.3% (inactive)	
CC1CN(c2nc(-c3ccccc3)nnc2-c2ccccc2)CC(C)O1 (stereo not given)		0.828 µM (active)
O=C(N/N=C/c1ccc([N+](=O)[O-])o1)c1cc([N+](=O)[O-])cc([N+](=O)[O-])c1O	-102% (inactive)	
Cc1ccsc1/C=N/NC(=O)Cc1cc(=O)[nH][nH]1	-14.1% (inactive)	
Nc1ncc(CN2CCCC(C(=O)Nc3ccc(-c4ccco4)cc3)C2)cn1 (stereo not given)	58.2% (inactive)	
COc1ccccc1N1CCN(S(=O)(=O)c2ccc(Cl)cc2)CC1	-24.6% (inactive)	
CCn1c(=O)c2cc(C(=O)Nc3cccc(C(C)=O)c3)sc2c2ccccc21	0.375% (inactive)	
COc1ccc(NC(=O)CSc2nc3ccccc3c(=O)n2C)cc1		1.85 µM (active)
CCOC(=O)Cn1c(=O)n(Cc2ccc(OC)cc2)c(=O)c2cccnc21	28.9% (inactive)	
CC(C)=CCC/C(C)=C/C(=O)O	38.9% (inactive)	
COc1ccc(C2CC(=O)NC(=O)C2)cc1	31.5% (inactive)	
Cc1ccc(NC(=S)N2CCCC(c3ccccc3)=N2)cc1	12.4% (inactive)	
COc1ccccc1CC(=O)Nc1ccc(S(=O)(=O)N2CCCC2)cc1	-1.9% (inactive)	
O=C(CCCN1C(=O)/C(=C/c2ccccc2)SC1=S)Nc1ccc(O)cc1	-3.08% [at 5.75 µM] (inactive)	
Cc1cc(N/N=C/c2ccccc2F)c2ccccc2n1	2.63% (inactive)	
CC1CCCCC1NC(=O)CSc1nnc(-c2ccncc2)n1CCCN(C)C (stereo not given)	6.86% (inactive)	
Cc1cccc(NC(=O)COc2ccccc2C)n1		2.33 µM (active)

SMILES	activity change, negative = inhibition	Potency
COc1ccc(CCNC(=O)CN2C(=O)CCSc3ccccc32)c(OC)c1	-12.9% (inactive)	
Cc1c(NC(=O)c2cc(-c3ccc(Br)cc3)on2)c(=O)n(-c2ccccc2)n1C	23.4% (inactive)	
COCCN(C(=O)CCC(=O)Nc1nccs1)C(C(=O)NCCC(C)C)c1ccc(F)cc1 (stereo not given)	20% (inactive)	
N#Cc1cccc(CSc2ncnc(N)n2)c1	2.96% (inactive)	
CC1CCc2c(sc3nc4n(c(=O)c23)CCS4)C1 (stereo not given)	-29.8% (inactive)	
CCOC(=O)c1c(NC(=O)c2cccs2)sc(C)c1C	50.7% (inactive)	
COc1ccc(CNC(=O)c2cc(=O)c3c(C)cc(C)cc3o2)cc1	9.78% (inactive)	
COc1cccc(CNC(=O)c2cccnc2Sc2ccc(Cl)cc2)c1	-1.02% (inactive)	
CCc1cccc(NC(=O)C2CCCN(S(=O)(=O)c3ccc4[nH]c(=O)ccc4c3)C2)c1 (stereo not given)	-7.69% (inactive)	
CC1(C(=O)O)CCC(C(=O)Nc2ccc(Cl)c(Cl)c2)C1(C)C (stereo not given)		10.4 µM (active)
CN(c1ccccc1)S(=O)(=O)c1cccc(NC(=O)Cc2c(F)cccc2Cl)c1		14.7 µM (active)
COCCOC(=O)C1=C(C)NC(=O)NC1c1ccc(Cl)cc1 (stereo not given)	10.3% (inactive)	
O=C(Cn1c(-c2cscn2)nc2ccccc21)Nc1ccc(Cl)cc1	28.7% (inactive)	
COC(=O)CNc1nc(Cl)nc(N2CCC(C)CC2)n1	9.44% (inactive)	
Cc1ccc(S(=O)(=O)N(C)c2nc3ccccc3n3c(C(C)C)nnc23)cc1		11.7 µM (active)
CC1(C)SC2c3ccccc3C(=O)N2[C@@H]1C(=O)NCc1ccco1 (stereo not given in full)		5.22 µM (active)
CCCCN1C(=O)c2ccc(C(=O)Nc3ccc(S(=O)(=O)N(C)C)cc3)cc2C1=O	22.6% (inactive)	
O=C(/C=C/c1ccc(Cl)cc1)NCCCn1ccnc1	-24.8% (inactive)	
COc1ccc(-c2csc(Nc3ccc(O)cc3)n2)cc1	37.7% (inactive)	
CC(=O)c1ccc(NC(=O)Cn2c(=O)oc3ccccc32)cc1	0.355% (inactive)	
COc1ccccc1N1CCN(S(=O)(=O)CCNC(=O)c2ccc(OC(C)C)cc2)CC1	13.5% (inactive)	
O=C(O)Cc1csc(NC(=O)CSc2nnnn2-c2ccc(O)cc2)n1	19.6% (inactive)	
COc1cccc2cc(C(=O)N3CCN(C(=O)c4ccccc4)CC3)c(=O)oc12	6.51% (inactive)	
Cc1nc(C(=O)NCc2ccccc2)sc1C1(C)CC(c2cccnc2)=NO1 (stereo not given)	-1.98% (inactive)	
CCC(=O)Nc1ccc2c(c1)nc(CCN1CCN(c3ccccn3)CC1)n2C	-14.1% (inactive)	
COc1cccc(NC(=O)COC(=O)/C=C/c2ccco2)c1	-5.91% (inactive)	
CCC(C)C(NC(=O)C1CCC(=O)N1C(=O)OCc1ccccc1)C(=O)NC(C(=O)N1CCCC1C(N)=O)C(C)CC (stereo not given)	2.57% (inactive)	

SMILES	activity change, negative = inhibition	Potency
COc1cccc(NC(=O)c2ccccc2N(Cc2ccccc2)S(C)(=O)=O)c1	-17.8% (inactive)	
COc1ccc(NC(=O)CN(C)C(=O)CNC(=O)C2CCCCC2)cc1	1.78% (inactive)	
COc1ccc(OC)c(C(C)NC(=S)Nc2ccc(S(=O)(=O)Nc3ncccn3)cc2)c1 (stereo not given)	59.7% (inactive)	
CC(Cc1cccs1)NCc1ccc(Cl)cc1 (stereo not given)	54.2% (inactive)	
CC1(C)CC(=O)CC2(C1)NCC(c1ccccc1Cl)c1c2[nH]c2ccccc12 (stereo not given)		9.28 µM (active)
CCCCCN(C(=O)CCC(=O)OCC(=O)NCc1ccc(OC)cc1)c1c(N)n(CCCC)c(=O)[nH]c1=O	26.9% (inactive)	
CCN(CC(=O)NCc1cccs1)C(=O)c1cccc(S(=O)(=O)Nc2ccccc2OC)c1	15.4% (inactive)	
O=C1N=C(N2CCc3ccccc3C2)S/C1=C\c1ccc(O)cc1		11.7 µM (active)
Cc1cccc(NC(=O)c2sc3nc4c(c(-c5ccco5)c3c2N)CCC4)c1		1.85 µM (active)
CN(Cc1cccs1)C(=O)CN1C(=O)c2ccccc2S1(=O)=O	121% (inactive)	
Cc1ccc(C)c(NC(=O)COC(=O)Cn2c(C)csc2=O)c1	-25.6% (inactive)	
Cc1ccc(-c2nc(C#N)c(NCCCn3ccnc3)o2)cc1	237% (inactive)	
COC(=O)c1ccc(COC(=O)c2c(C)nn(Cc3ccccc3Cl)c2Cl)o1	-79.4% (inactive)	
Cc1ccc(CNC(=O)c2cccc3c2C(=O)c2ccc(N4CCC(C)CC4)cc2S3(=O)=O)cc1	3.93% (inactive)	
Cc1ccc(C)c(NC(=O)C(c2ccccc2)N2CCN(CC(=O)NC3CC3)CC2)c1 (stereo not given)		14.7 µM (active)
CCOc1ccc(/C=N\NC(=O)c2c(C)nc3cc(C)ccn23)cc1	10.6% (inactive)	
O=S(=O)(Nc1ccc2nc(N3CCOCC3)sc2c1)c1ccccc1	126% (inactive)	
Nc1c(C(=O)OCC(=O)Nc2ccc(OC(F)F)cc2)[nH]c(=O)[nH]c1=O	46.1% (inactive)	
NC1=C([N+](=O)[O-])C(c2ccccc2)C2=C(CCCC2=O)O1 (stereo not given)	0.515% (inactive)	
CN(C(=O)COC(=O)CNC(=O)C12CC3CC(CC(C3)C1)C2)c1ccccc1	9.76% (inactive)	
CCOc1ccccc1N1CCN(C(=S)Nc2ccc(S(N)(=O)=O)cc2)CC1	-29.4% (inactive)	
COc1ccc(C2=NN(C(=O)CCC(=O)O)C(c3cccs3)C2)cc1OC (stereo not given)	23.4% (inactive)	
Cc1cccn2c(=O)c3cc(C(=O)NCC4CCCO4)c(=N)n(Cc4ccc(F)cc4)c3nc12 (stereo not given)		9.28 µM (active)
CC(=O)N1CCN(CC(c2ccccc2)c2ccccc2)CC1	0% (inactive)	
CCCc1cc(=O)[nH]c(SCC(=O)Nc2sc3c(c2C#N)CCCC3)n1	16.2% (inactive)	
CCOc1cc2[nH]c(=S)n(Cc3ccc(C(=O)N4CCN(C)CC4)cc3)c(=O)c2cc1OCC	-8.43% (inactive)	
O=C(O)CSc1ccc(S(=O)(=O)N2CCCC2)cn1	-27.2% (inactive)	

SMILES	activity change, negative = inhibition	Potency
O=C(COc1cccc(Cl)c1)NCc1ccccc1	-11.8% (inactive)	
O=C(CCCC(=O)N(CC(=O)NC1CCCC1)Cc1ccccc1Cl)Nc1ccccn1	-35.8% (inactive)	
CC1CCC(N2CC(=O)N(Cc3ccc4c(c3)OCO4)C(c3ccc(F)cc3)C2=O)CC1 (stereo not given)		9.28 µM (active)
O=C(c1ccc(Br)o1)N1CCN(CCOc2ccccc2)CC1	-12.7% (inactive)	
N#CC1(NC(=O)COC(=O)Cc2n[nH]c(=O)c3ccccc23)CCCCC1	24.1% (inactive)	
Cc1ccc(-c2cc(C(=O)NCc3cn(C)nc3C)c3cc(Br)ccc3n2)cc1		13.1 µM (active)
O=S(=O)(Nc1ccccc1Cl)c1cccc2nsnc12	-16.2% (inactive)	
O=C(CCCN1C(=O)C2C3C=CC(C3)C2C1=O)N1CCN(c2ccccc2)CC1 (stereo not given)	-1.15% (inactive)	
CC(C)c1ccc2c(c1)c(SC(C)(C)C)c(CC(C)(C)C(=O)O)n2Cc1ccc(Cl)cc1		7.38 µM (active)
O=C(NCC(=O)N1CCCCCCC1)c1ccccc1Cl	70.2% (inactive)	
CCOCC(=O)Nc1sc2c(c1C(=O)OCC)CCCC2	50% (inactive)	
Cc1ccnc(NS(=O)(=O)c2ccc(NC(=O)c3ccc(S(=O)(=O)N4CCOCC4)cc3)cc2)n1	-31.3% (inactive)	
Cc1ccc(OC(=O)c2c(C)nn(-c3ccccc3)c2C)cc1	101% (inactive)	
CC(C)Oc1ccc(CN2CCC(n3nccc3NC(=O)c3cccnc3)CC2)cc1	-17.2% (inactive)	
CN(C)c1ccc(NC(=O)CN2C3CCCC2CC(NC(=O)c2ccccc2)C3)cc1 (stereo not given)	-5.33% (inactive)	
COc1ccc(NS(=O)(=O)c2ccc3oc(SCC(N)=O)nc3c2)cc1	-25% (inactive)	
COC(=O)c1ccc(COC(=O)CNC(=O)c2cccc(OC)c2)o1	5.51% (inactive)	
COCCOC(=O)c1[nH]c2c(c1C)C(=O)CC(c1ccc(OC)cc1)C2 (stereo not given)	10.5% (inactive)	
Cc1ccc2c(c1)N(CC(=O)NCCc1ccc(Cl)cc1)C(=O)c1cccnc1O2		10.4 µM (active)
O=C(Nc1ccc(N2CCCC2=O)cc1)c1cncc(Br)c1	1.63% (inactive)	
COc1ccc(N2CCC(N3CCN(C)C(CCO)C3)CC2)cc1 (stereo not given)		14.7 µM (active)
CCc1nccn1CCC(=O)N1CCCC(N2CCN(c3ccccc3F)CC2)C1 (stereo not given)	40.6% (inactive)	
Cc1cc([N+](=O)[O-])c(-c2ccc(/C=N/n3cnnc3)o2)cc1Cl	7.67% (inactive)	
Cc1noc(C)c1S(=O)(=O)N(CC(=O)NCc1ccc(Cl)cc1)c1ccc2c(c1)OCO2	-22.2% (inactive)	
